Results filed as inconclusive are left out. Active and inactive are the calls of the source. How the source made its calls, unless noted: active means hit-call score of the fitted dose curve at least 0.9, where 1 is the maximum; inactive means score below 0.9.

In experiment [1] the target is human Vitamin D Receptor (VDR), VDR (gene 7421) (UniProt P11473). Put plainly: ATG_VDR_TRANS: Attagene TRANS-FACTORIAL HepG2 Assay for human Vitamin D Receptor (VDR) (AID 2283022; active means hit-call score of the fitted dose curve at least 0.9, where 1 is the maximum). In outline: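 Transactivation by an exogenous VDR-Gal4 chimera in transiently transfected HepG2 cells was measured as reporter transcript level 24 hours after chemical treatment. RT-PCR products were analysed by capillary electrophoresis and fitted in the positive direction relative to DMSO.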
Sequence of human Vitamin D Receptor (VDR), VDR (gene 7421) (P11473 whole entry, looked up, the tested form may be a part): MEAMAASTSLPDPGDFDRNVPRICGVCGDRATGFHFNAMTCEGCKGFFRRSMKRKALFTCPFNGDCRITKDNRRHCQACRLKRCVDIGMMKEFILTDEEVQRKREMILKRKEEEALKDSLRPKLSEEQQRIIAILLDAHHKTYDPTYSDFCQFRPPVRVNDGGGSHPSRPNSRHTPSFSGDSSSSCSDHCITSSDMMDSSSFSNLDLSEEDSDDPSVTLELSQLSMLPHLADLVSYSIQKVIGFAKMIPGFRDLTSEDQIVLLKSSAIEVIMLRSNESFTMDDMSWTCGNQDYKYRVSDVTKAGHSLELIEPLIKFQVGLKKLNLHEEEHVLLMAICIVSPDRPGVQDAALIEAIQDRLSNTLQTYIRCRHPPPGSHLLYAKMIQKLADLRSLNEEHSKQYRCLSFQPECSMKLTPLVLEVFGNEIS

A short description of experiment [2]: BSK_3C_SRB: Viability Assessment in the BioMAP Diversity Plus: 3C Assay (AID 2283023).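 Further: fitted both ways against DMSO so a hit may be signal rise or drop.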 The following applies: primary human endothelial cells (HUVEC). In outline:
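Cytotoxicity readout in parallel HUVEC 3C cultures: after 24 h compound exposure, cells fixed with 10% TCA, stained with 0.1% SRB and read at 560 nm. Gain or loss relative to DMSO fitted.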

The nature of experiment [3]: BSK_3C_Vis: BioMAP Diversity Plus: 3C Assay for Morphology Visualization (AID 2283025).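 Further: fitted both ways so gain or loss versus DMSO counts.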 Conditions: primary human endothelial cells (HUVEC). The method, boiled down: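 Human umbilical vein endothelial cells in the 3C system were imaged by light microscopy 24 h after chemical dosing to record cell morphology. Activity was fitted bidirectionally against DMSO as negative control and baseline; the endpoint serves as a background control.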

Read-out in experiment [4]: Pselectin, SELP (gene 6403)
Put plainly: BSK_4H_Pselectin: BioMAP Diversity Plus: 4H Assay for Pselectin Biomarker Activity (AID 2283026). Conditions: primary human endothelial cells (HUVEC); actives raise or lower the signal. The method, boiled down: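 Primary human umbilical vein endothelial cells were exposed to test chemical for 24 h, then cell-surface P-selectin was quantified by ELISA. Activity was fitted bidirectionally against DMSO as negative control and baseline.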

Experiment [5] can be described thus: BSK_4H_SRB: Viability Assessment in the BioMAP Diversity Plus: 4H Assay (AID 2283027).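 Further: cells exposed to compound for 24 h before staining.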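 On AC50: curves fitted both ways versus DMSO so AC50 may be loss or gain.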 The following applies: primary human endothelial cells (HUVEC). The method, boiled down:
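Absorbance at 560 nm of SRB-stained total protein served as the viability read-out in confluent primary human umbilical vein endothelium 24 h after chemical treatment. Curves were fitted bidirectionally against DMSO as negative control.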

A short description of experiment [6]: BSK_BE3C_SRB: Viability Assessment in the BioMAP Diversity Plus: BE3C Assay (AID 2283028).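 On AC50: fitted both ways so AC50 may mark signal gain or loss versus DMSO.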 Conditions: primary human bronchial epithelial cells. The method, boiled down: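 Cytotoxicity read-out: SRB (0.1%) staining of TCA-fixed (10%) human lung bronchial epithelial cells, absorbance 560 nm, 24 h post-dosing. Curves fitted both directions relative to DMSO.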

Read-out in experiment [7]: Thrombomodulin, THBD (gene 7056)
The experiment is described as follows: BSK_3C_Thrombomodulin: BioMAP Diversity Plus: 3C Assay for Thrombomodulin Biomarker Activity (AID 2283029). Conditions: primary human endothelial cells (HUVEC); actives raise or lower the signal. The method, boiled down: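 Primary human umbilical vein endothelial cells (3C system) were exposed to chemical for 24 h, then thrombomodulin levels were measured by ELISA. Activity was fitted bidirectionally against the DMSO negative control as baseline.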

Read-out in experiment [8]: Urokinase-type plasminogen activator receptor (uPAR), PLAUR (gene 5329)
Put plainly: BSK_4H_uPAR: BioMAP Diversity Plus: 4H Assay for Urokinase-type plasminogen activator receptor (uPAR) Biomarker Activity (AID 2283030). The following applies: primary human endothelial cells (HUVEC); actives raise or lower the signal. The method, boiled down:
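uPAR level read by ELISA on HUVEC cultures (BioMAP 4H) 24 h post-dosing, analyzed for gain or loss relative to DMSO. Parallel SRB staining assessed overt cytotoxicity.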

Read-out in experiment [9]: Vascular endothelial growth factor receptor 2 (Homo sapiens) (UniProt P35968)
The experiment is described as follows: BSK_4H_VEGFRII: BioMAP Diversity Plus: 4H Assay for Vascular endothelial growth factor receptor 2 (VEGFR2) Biomarker Activity (AID 2283031).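 On AC50: cell-surface VEGFR2 protein level quantified by ELISA.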 Conditions: primary human endothelial cells (HUVEC); actives raise or lower the signal. In outline: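 Measured by ELISA after 24 h of compound treatment: VEGFR2 on primary human umbilical vein endothelial cells, fitted in both directions relative to DMSO. Parallel cultures received SRB staining (560 nm) for overt cytotoxicity.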

Read-out in experiment [10]: Matrix Metallopeptidase 1 (MMP1), MMP1 (gene 4312)
The experiment is described as follows: BSK_BE3C_MMP1: BioMAP Diversity Plus: BE3C Assay for Matrix Metallopeptidase 1 (MMP1) Biomarker Activity (AID 2283024). Conditions: primary human bronchial epithelial cells; actives raise or lower the signal. The method, boiled down: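 Primary human bronchial epithelial cells were dosed with test chemicals, and MMP1 levels were measured by ELISA 24 h later. Data were fitted bidirectionally against DMSO as the negative control and activity baseline.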

As to `c1ccc(N=Nc2ccccc2)cc1`, the compound was classed as inactive in experiment [1], in experiment [2], in experiment [3], in [4], in [5] and in experiment [6]. The result in experiment [7], in [8] and in [9] was inactive.

Consider `c1ccc2c(c1)oc1ccccc12`, for which the result in experiment [2], in experiment [10], in experiment [3], in experiment [4], in experiment [5] and in experiment [6] was inactive. For the same compound, the outcome in [7], in experiment [8] and in experiment [9] was inactive.

With `O=[N+]([O-])c1ccc(Oc2ccc(Cl)cc2Cl)cc1`, the compound was called inactive in [1], in experiment [4], in experiment [5], in [6], in experiment [7] and in experiment [8]. Besides, the result in [9] was inactive. The AC50 (as a rule, the concentration at which the activity in the assay is half-maximal) in experiment [2] is 31.2 µM (active); in [3], 39 µM (active).

With `CN(C)c1ccccc1`, the result in experiment [1], in [2], in experiment [10], in experiment [3], in experiment [4] and in experiment [5] was inactive. Moreover, the result in [6], in [7], in [8] and in [9] was inactive.

Regarding `Brc1ccc(Oc2ccccc2)cc1`, the call in [1], in [3], in experiment [4], in experiment [5], in experiment [6] and in experiment [7] was inactive. For the same compound, the outcome in experiment [8] and in experiment [9] was inactive. The AC50 in [2] was 28.9 µM (active).

Consider `CS(=O)(=O)NC(=O)c1cc(Oc2ccc(C(F)(F)F)cc2Cl)ccc1[N+](=O)[O-]`, for which the compound was classed as inactive in [1], in experiment [2], in experiment [3], in experiment [4], in experiment [5] and in experiment [6]. Further, the result in experiment [7], in experiment [8] and in [9] was inactive.

Regarding `O=[N+]([O-])C(Br)(CO)CO`, the call in [1], in experiment [6], in experiment [7] and in [9] was inactive. In addition, the AC50 was 15.3 µM (active) in experiment [2]; 37.5 µM (active) in experiment [3]; 20 µM (active) in [4]; 20 µM (active) in experiment [5]; 31.7 µM (active) in experiment [8].

In the case of `N#CC(Br)(Br)C(N)=O`, the outcome in [1], in experiment [2], in [3], in experiment [4], in [5] and in experiment [6] was inactive. For the same compound, the result in experiment [7], in experiment [8] and in experiment [9] was inactive.

As to `Cc1ccc(N)cc1`, the result in experiment [2], in experiment [10], in experiment [3], in experiment [4], in [5] and in experiment [6] was inactive. In addition, the result in experiment [7], in [8] and in [9] was inactive.

As to `Oc1ccccc1Cl`, the outcome in experiment [1], in experiment [2], in experiment [3], in [4], in experiment [5] and in [6] was inactive. Besides, the result in experiment [7], in experiment [8] and in [9] was inactive.

`O=C1CCCO1`: the call in [1], in experiment [2], in [4], in experiment [5], in [6] and in [7] was inactive. The result in experiment [8] and in experiment [9] was inactive. The AC50 in experiment [3] was 16.3 µM (active).

With `Clc1ccc(C(c2ccc(Cl)cc2)C(Cl)Cl)cc1`, the compound was called inactive in experiment [1], in experiment [6] and in experiment [7]. The AC50 was 19.3 µM (active) in experiment [2]; 37.3 µM (active) in experiment [3]; 15.1 µM (active) in experiment [4]; 29.3 µM (active) in [5]; 31.4 µM (active) in experiment [8]; 26.1 µM (active) in [9].

Turning to `N#CC(Br)Br`, the result in [2], in experiment [10], in experiment [3], in experiment [4], in experiment [5] and in experiment [6] was inactive. Further, the result in [7], in [8] and in experiment [9] was inactive.

With `CC(C)N(Cc1ccccc1)C(=O)C(C)(C)C`, the call in experiment [1], in experiment [2], in experiment [3], in experiment [4], in [5] and in experiment [6] was inactive. Moreover, the result in experiment [7], in [8] and in experiment [9] was inactive.

Regarding `Clc1ccc(Cl)c(Cl)c1`, the compound was called inactive in experiment [1], in experiment [2], in [3], in experiment [4], in [5] and in [6]. The result in experiment [7], in experiment [8] and in experiment [9] was inactive.

As to `[O-][Cl+]O`, the result in experiment [2], in experiment [10], in [3], in experiment [4], in [5] and in [6] was inactive. The outcome in [7] and in experiment [8] was inactive.

For the compound `[As]#[In]`, the result in experiment [2], in experiment [3], in experiment [4], in experiment [5], in experiment [6] and in experiment [7] was inactive. Further, the result in experiment [8] and in experiment [9] was inactive.

Take `COc1cc(C=O)cc2c1[C@H](COC(N)=O)[C@]1(OC(C)=O)ON2C[C@H]2[C@@H]1N2C(C)=O`: the AC50 is 6.86 µM (active) in [2]; 3.3 µM (active) in [10]; 10.3 µM (active) in experiment [3]; 3.37 µM (active) in experiment [4]; 3.17 µM (active) in experiment [5]; 6.31 µM (active) in [6]. The AC50 was 1.14 µM (active) in [8] and 4.42 µM (active) in experiment [9]. The result in experiment [7] was inactive.

As for `C[N+](C)(C)CC1CO1` (stereo unspecified), the result in [2], in experiment [3], in [4], in [5], in [6] and in [7] was inactive. Moreover, the result in [8] and in experiment [9] was inactive.

In the case of `CC(C)(C)OOC(C)(C)CCC(C)(C)OOC(C)(C)C`, the outcome in experiment [2], in experiment [10], in experiment [3], in experiment [4], in experiment [5] and in experiment [6] was inactive. The outcome in experiment [7], in [8] and in experiment [9] was inactive.

For the compound `ClC1=C(Cl)C2(Cl)C3C(Cl)C=CC3C1(Cl)C2(Cl)Cl` (stereo unspecified), the half-maximal activity concentration (AC50) in experiment [2] is 28.7 µM (active); in [3], 37.3 µM (active); in experiment [4], 28.5 µM (active); in experiment [5], 33.4 µM (active); in experiment [8] it was 34.7 µM (active); in experiment [9] it was 20 µM (active). Further, the outcome in [6] and in [7] was inactive.

These data come from PubChem BioAssay (EPA / NIEHS).
